Measurements taken from PubChem BioAssay (NCI).
Several values for one entry are separate records, joined by “and”; a condition that tells them apart may be missing. Equal values may be shown once. Compounds without any hit were thinned out: in the full panel of roughly 83,000, 20% have a hit.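 Single-concentration screen, 48 h exposure, 96-well plates. Endpoint: percent growth. Below 10 = active.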 Activity calls are given as the source filed them.

Columns and labels:
Experiment in all cases: NCI-60 one-dose screen, 48 h (100 = growth as untreated, 0 = no growth, -100 = all killed)
NCI-H23 lung = conditions: 10 µM
NCI-H226 lung = conditions: 10 µM
NCI-H322M lung = conditions: 10 µM
HOP-62 NSCLC = conditions: 10 µM
NCI-H460 lung = conditions: 10 µM
HOP-92 NSCLC = conditions: 10 µM
NCI-H522 lung = conditions: 10 µM unless noted
A549/ATCC NSCLC = conditions: 10 µM
786-0 renal = conditions: 10 µM
COLO 205 colon = conditions: 10 µM
DU-145 prostate = conditions: 10 µM unless noted
K-562 leukemia = conditions: 10 µM
MALME-3M melanoma = conditions: 10 µM
MDA-MB-231 breast = conditions: 10 µM
RXF 393 renal = conditions: 10 µM unless noted
SF-268 CNS = conditions: 10 µM
SF-295 CNS = conditions: 10 µM
UACC-257 melanoma = conditions: 10 µM
M14 melanoma = conditions: 10 µM
SF-539 CNS = conditions: 10 µM

Measured: growth

O=[N+]([O-])C1=C(c2ccccc2)SC=C(c2ccccc2)S1
inactive: NCI-H23 lung 79.3% | NCI-H226 lung 74% | NCI-H322M lung 92.4% | HOP-62 NSCLC 74.1% | NCI-H460 lung 67.3% | HOP-92 NSCLC 65.9% | NCI-H522 lung 42% | A549/ATCC NSCLC 62.4% | 786-0 renal 95.4% | COLO 205 colon 86.9% | DU-145 prostate 75.2% | K-562 leukemia 72.7% | MALME-3M melanoma 54.5% | MDA-MB-231 breast 69.3% | RXF 393 renal 54.2% | SF-268 CNS 97.9% | SF-295 CNS 93.7% | UACC-257 melanoma 51.3% | M14 melanoma 65.2%

CCO/C=C1\SC(=S)N(c2cccc(O)c2)C1=O
inactive: NCI-H23 lung 106% | NCI-H226 lung 96.1% | NCI-H322M lung 95.8% | HOP-62 NSCLC 97.4% | NCI-H460 lung 106% | 786-0 renal 101% | COLO 205 colon 109% | DU-145 prostate 109% | K-562 leukemia 89.9% | MALME-3M melanoma 88.2% | MDA-MB-231 breast 102% | RXF 393 renal 102% | SF-268 CNS 103% | SF-295 CNS 99.5% | SF-539 CNS 102% | M14 melanoma 105%

OCC1OC(n2cnc3c(=S)nc[nH]c32)C(O)C1O (stereo not given)
77.3% (inactive) and 3.94% (active): NCI-H522 lung
inactive: NCI-H23 lung 104% and 71.8% | NCI-H226 lung 100% and 63.7% | NCI-H322M lung 96.5% and 62.9% | HOP-62 NSCLC 115% and 53.9% | NCI-H460 lung 113% and 62% | HOP-92 NSCLC 56.6% and 61.8% | A549/ATCC NSCLC 99.6% and 101% | 786-0 renal 100% and 35.1% | COLO 205 colon 116% and 47.5% | DU-145 prostate 98.4% and 51.9% | K-562 leukemia 124% and 41.6% | MALME-3M melanoma 87.3% and 53.3% | MDA-MB-231 breast 99.2% and 61.9% | RXF 393 renal 98.2% and 70.2% | SF-268 CNS 109% and 53.9% | SF-295 CNS 101% and 41.7% | SF-539 CNS 103% and 31.8% | UACC-257 melanoma 105% and 52.7% | M14 melanoma 126% and 32.4%

Cc1cc(O)c(C(C)C)cc1Cl
inactive: NCI-H23 lung 106% | NCI-H226 lung 96.7% | NCI-H322M lung 96.9% | HOP-62 NSCLC 95.7% | NCI-H460 lung 99.1% | HOP-92 NSCLC 99.9% | NCI-H522 lung 101% | 786-0 renal 101% | COLO 205 colon 107% | DU-145 prostate 101% | K-562 leukemia 96.8% | MALME-3M melanoma 109% | MDA-MB-231 breast 104% | RXF 393 renal 120% | SF-268 CNS 99.3% | SF-295 CNS 100% | SF-539 CNS 105% | M14 melanoma 101%

CO[C@H](C(=O)[C@@H](O)[C@@H](C)O)[C@@H]1Cc2cc3cc(OC4CC(OC5CC(O)C(O)C(C)O5)C(O)C(C)O4)c(C)c(O)c3c(O)c2C(=O)[C@H]1OC1CC(OC2CC(OC3CC(C)(O)C(O)C(C)O3)C(O)C(C)O2)C(O)C(C)O1 (stereo not given in full)
active: NCI-H23 lung -28.9% | NCI-H322M lung 5.87% | HOP-62 NSCLC 7.51% | NCI-H460 lung 2.6% | HOP-92 NSCLC -1.5% | NCI-H522 lung -44.7% | A549/ATCC NSCLC 2.67% | 786-0 renal 2.93% | COLO 205 colon -67.5% | K-562 leukemia 6.76% | MALME-3M melanoma -54.6% | RXF 393 renal 5.86% | SF-539 CNS -20.2% | UACC-257 melanoma 4.4% | M14 melanoma -71.5%
inactive: NCI-H226 lung 10.8% | DU-145 prostate 24.7% | MDA-MB-231 breast 14.6% | SF-268 CNS 12.3% | SF-295 CNS 19.1%

OC(CN1CCCC2CCCCC21)c1cc2ccccc2c2ccccc12 (stereo not given)
inactive: NCI-H23 lung 12.6% | NCI-H226 lung 39.3% | NCI-H322M lung 49.4% | HOP-62 NSCLC 11.2% | HOP-92 NSCLC 25.1% | NCI-H522 lung 80.1% | A549/ATCC NSCLC 51.5% | DU-145 prostate 40.3% | MALME-3M melanoma 17.7% | SF-268 CNS 45.7% | SF-539 CNS 27.8% | UACC-257 melanoma 22.7%
active: NCI-H460 lung 7.08% | 786-0 renal -11.6% | COLO 205 colon -73.2% | K-562 leukemia -14.4% | MDA-MB-231 breast -11.2% | SF-295 CNS -3.44% | M14 melanoma -69.8%

COc1c(O)cc2oc3cc(O)c(CC=C(C)C)c(O)c3c(=O)c2c1CC=C(C)C
inactive: NCI-H23 lung 54.6% | NCI-H226 lung 72.9% | NCI-H322M lung 83.6% | HOP-62 NSCLC 75.7% | NCI-H460 lung 28.4% | HOP-92 NSCLC 77% | NCI-H522 lung 60.4% | A549/ATCC NSCLC 54.3% | 786-0 renal 78.4% | COLO 205 colon 95.2% | DU-145 prostate 62% | K-562 leukemia 26.7% | MALME-3M melanoma 87.4% | MDA-MB-231 breast 40.2% | RXF 393 renal 83% | SF-268 CNS 57.9% | SF-295 CNS 56.2% | SF-539 CNS 89% | M14 melanoma 54.4%

O=C1C=C(O)c2ccccc2C1=O.[Ag]
inactive: NCI-H23 lung 91.8% | NCI-H322M lung 99% | HOP-62 NSCLC 98.3% | NCI-H460 lung 94.7% | 786-0 renal 104% | COLO 205 colon 78.8% | DU-145 prostate 121% | K-562 leukemia 83.5% | MALME-3M melanoma 85.3% | MDA-MB-231 breast 89.2% | SF-268 CNS 113% | SF-295 CNS 97% | SF-539 CNS 114% | UACC-257 melanoma 76.2% | M14 melanoma 91.3%
active: NCI-H522 lung -34.4%

CN1CCN(CCCN2c3ccccc3Sc3ccc(C(F)(F)F)cc32)CC1
active: COLO 205 colon -79% | K-562 leukemia -11.9% | MALME-3M melanoma -10.5% | UACC-257 melanoma -59.5% | M14 melanoma -74%
inactive: NCI-H23 lung 69.9% | NCI-H226 lung 101% | NCI-H322M lung 69.7% | HOP-62 NSCLC 61.8% | NCI-H460 lung 33.6% | NCI-H522 lung 73% | A549/ATCC NSCLC 59.4% | 786-0 renal 37.2% | DU-145 prostate 70.4% | MDA-MB-231 breast 52.7% | RXF 393 renal 37% | SF-268 CNS 63.5% | SF-295 CNS 42.9%

CC(C)(C)CC(C)(C)c1ccc(OCCO)cc1
inactive: NCI-H23 lung 106% | NCI-H226 lung 105% | NCI-H322M lung 115% | HOP-62 NSCLC 110% | NCI-H460 lung 117% | A549/ATCC NSCLC 96.4% | 786-0 renal 109% | COLO 205 colon 110% | DU-145 prostate 111% | K-562 leukemia 93.4% | MALME-3M melanoma 158% | MDA-MB-231 breast 106% | RXF 393 renal 119% | SF-268 CNS 108% | SF-295 CNS 109% | SF-539 CNS 96.8% | UACC-257 melanoma 108% | M14 melanoma 112%

Oc1ccc(N=Nc2ccccn2)c(O)c1
inactive: NCI-H23 lung 29.2% | NCI-H226 lung 21.1% | NCI-H322M lung 31.6% | HOP-62 NSCLC 15.8% | HOP-92 NSCLC 57.6% | NCI-H522 lung 29.3% | A549/ATCC NSCLC 17.5% | 786-0 renal 10.3% | DU-145 prostate 24.5% | MALME-3M melanoma 36.1% | MDA-MB-231 breast 35.7% | RXF 393 renal 43.4% | SF-268 CNS 20.6% | SF-295 CNS 20% | SF-539 CNS 13.1%
active: NCI-H460 lung 8.17% | COLO 205 colon 8.83% | UACC-257 melanoma 3.09% | M14 melanoma -6.58%

CCCCCC(C)c1ccc(O)c(C)c1 (stereo not given)
inactive: NCI-H23 lung 104% | NCI-H226 lung 96% | NCI-H322M lung 99.3% | HOP-62 NSCLC 98.4% | NCI-H460 lung 107% | HOP-92 NSCLC 98% | NCI-H522 lung 88.2% | A549/ATCC NSCLC 113% | 786-0 renal 93.6% | COLO 205 colon 111% | DU-145 prostate 103% | K-562 leukemia 90.6% | RXF 393 renal 113% | SF-268 CNS 98.3% | SF-295 CNS 95.5% | SF-539 CNS 103% | UACC-257 melanoma 99.3% | M14 melanoma 97.7%

CCC(C)(C)c1cc(O)c(C(C)(C)CC)cc1O
active: HOP-92 NSCLC -7.38% | MDA-MB-231 breast 6.91%
inactive: NCI-H23 lung 38.5% | NCI-H226 lung 41.8% | NCI-H322M lung 45.6% | HOP-62 NSCLC 54.8% | NCI-H460 lung 21.2% | A549/ATCC NSCLC 49.9% | COLO 205 colon 40.7% | DU-145 prostate 76.5% | K-562 leukemia 39.8% | MALME-3M melanoma 102% | RXF 393 renal 32.5% | SF-268 CNS 43.3% | SF-295 CNS 24.6% | SF-539 CNS 43% | UACC-257 melanoma 51%

O=C(O)COc1ccc(OCC(=O)O)cc1
active: NCI-H23 lung -0.769% | NCI-H226 lung -60.2% | HOP-62 NSCLC -15% | NCI-H460 lung -17.8% | HOP-92 NSCLC -3.9% | NCI-H522 lung -3.87% | 786-0 renal -9.28% | DU-145 prostate 5.6% | SF-295 CNS -9.53% | SF-539 CNS -0.842%
inactive: NCI-H322M lung 39.3% | COLO 205 colon 16% | K-562 leukemia 20% | MALME-3M melanoma 21.3% | MDA-MB-231 breast 27.8% | RXF 393 renal 24.7% | SF-268 CNS 14.2% | M14 melanoma 20.7%

Nc1ccc2cc3ccc(N)cc3nc2c1
127% (inactive) and 8.54% (active): RXF 393 renal
107% (inactive) and -17.1% (active): UACC-257 melanoma
84.3% (inactive) and 2.08% (active): A549/ATCC NSCLC
96.7% (inactive) and -1.28% (active): HOP-92 NSCLC
107% (inactive) and -50.9% (active): MALME-3M melanoma
109% (inactive) and -39.2% (active): COLO 205 colon
102% (inactive) and 0.17% (active): NCI-H460 lung
101% (inactive) and 3.42% (active): NCI-H23 lung
active: NCI-H322M lung -7.06% | HOP-62 NSCLC 6.72% | NCI-H522 lung -50.9% | K-562 leukemia 9.74%
inactive: 786-0 renal 113% and 43.8% | DU-145 prostate 112% and 24.3% | MDA-MB-231 breast 97% and 18.4% | SF-268 CNS 115% and 18.5% | SF-295 CNS 114% and 14.4% | SF-539 CNS 107% and 21% | M14 melanoma 107% and 12.6%
87% (inactive) and -2.76% (active): NCI-H226 lung
